{"source": "PubChem BioAssay AID1159580", "about": "(chemical genetic matrix, 2015)", "assay": "chemical genetic growth profiling, strain panel (AID 1159580);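 also: tested at 20 µM; growth read once vehicle control cultures reached saturation at 30 °C; 1 = growth at the plate median or of vehicle wells; lower values mean less growth of the strain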", "conditions": "S. cerevisiae deletion strains, growth OD", "note": "Values joined by “and” are separate entries in the source; they are usually repeats but may differ in a detail not shown here. Equal entries are not always repeated. Screen size: about 5,500 compounds; about 2,000 (36%) were called active. About 18% were inconclusive and are not listed. Some of the results follow. A number with no mark means an inactive call. Rule as the data show it: active = normalized growth mostly below about 0.91 (no sharp cut-off); inconclusive = no clear call, values can overlap the other calls; inactive = mostly above about 0.92.", "data": [{"smiles": "CCCCCCOc1ccccc1C(N)=O", "values": [{"measurement": "normalized growth", "setting": "locus YAL013W, strain DEP1, hits give low values", "value": "0.662 (active)"}, {"measurement": "normalized growth", "setting": "locus YAL021C, strain ccr4, hits give low values", "value": 1.04}, {"measurement": "normalized growth", "setting": "locus YAL026C, strain drs2, hits give low values", "value": "0.75 (active)"}, {"measurement": "normalized growth", "setting": "locus YAL030W, strain snc1, hits give low values", "value": 0.939}, {"measurement": "normalized growth", "setting": "locus YBL061C, strain skt5, hits give low values", "value": "0.893 (active)"}, {"measurement": "normalized growth", "setting": "locus YBR009C, strain hhf1, hits give low values", "value": "0.862 (active)"}, {"measurement": "normalized growth", "setting": "locus YBR021W, strain FUR4, hits give low values", "value": "0.84 (active)"}, {"measurement": "normalized growth", "setting": "locus YBR023C, strain chs3, hits give low values", "value": "0.81 (active)"}, {"measurement": "normalized growth", "setting": "locus YBR171W, strain sec66, hits give low values", "value": "0.857 (active)"}, {"measurement": "normalized growth", "setting": "locus YBR229C, strain ROT2, hits give low values", "value": "0.86 (active)"}, {"measurement": "normalized growth", "setting": "locus YBR231C, strain swc5, hits give low values", "value": 0.922}, {"measurement": "normalized growth", "setting": "locus YBR279W, strain paf1, hits give low values", "value": 0.934}, {"measurement": "normalized growth", "setting": "locus YCL011C, strain gbp2, hits give low values", "value": "0.897 (active)"}, {"measurement": "normalized growth", "setting": "locus YCL016C, strain dcc1, hits give low values", "value": "0.874 (active)"}, {"measurement": "normalized growth", "setting": "locus YCL029C, strain bik1, hits give low values", "value": "0.38 (active)"}, {"measurement": "normalized growth", "setting": "locus YCL069W, strain vba3, hits give low values", "value": "0.849 (active)"}, {"measurement": "normalized growth", "setting": "locus YCR088W, strain abp1, hits give low values", "value": 0.94}, {"measurement": "normalized growth", "setting": "locus YDL005C, strain med2, hits give low values", "value": 0.964}, {"measurement": "normalized growth", "setting": "locus YDL035C, strain GPR1, hits give low values", "value": "0.553 (active)"}, {"measurement": "normalized growth", "setting": "locus YDL040C, strain nat1, hits give low values", "value": 0.948}, {"measurement": "normalized growth", "setting": "locus YDL074C, strain BRE1, hits give low values", "value": "0.443 (active)"}, {"measurement": "normalized growth", "setting": "locus YDL101C, strain DUN1, hits give low values", "value": "0.505 (active)"}, {"measurement": "normalized growth", "setting": "locus YDL134C, strain PPH21, hits give low values", "value": "0.513 (active)"}, {"measurement": "normalized growth", "setting": "locus YDL185W, strain tfp1, hits give low values", "value": "0.636 (active)"}, {"measurement": "normalized growth", "setting": "locus YDL192W, strain arf1, hits give low values", "value": "0.654 (active)"}, {"measurement": "normalized growth", "setting": "locus YDR001C, strain nth1, hits give low values", "value": 0.949}, {"measurement": "normalized growth", "setting": "locus YDR069C, strain doa4, hits give low values", "value": 0.989}, {"measurement": "normalized growth", "setting": "locus YDR101C, strain arx1, hits give low values", "value": "0.655 (active)"}, {"measurement": "normalized growth", "setting": "locus YDR137W, strain rgp1, hits give low values", "value": "1.39 [resistant] (active)"}, {"measurement": "normalized growth", "setting": "locus YDR150W, strain NUM1, hits give low values", "value": "0.744 (active)"}, {"measurement": "normalized growth", "setting": "locus YDR159W, strain sac3, hits give low values", "value": "0.784 (active)"}, {"measurement": "normalized growth", "setting": "locus YDR162C, strain NBP2, hits give low values", "value": "0.338 (active)"}, {"measurement": "normalized growth", "setting": "locus YDR195W, strain ref2", "value": 1.05}, {"measurement": "normalized growth", "setting": "locus YDR297W, strain sur2, hits give low values", "value": "0.914 (active)"}, {"measurement": "normalized growth", "setting": "locus YDR318W, strain mcm21, hits give low values", "value": "0.41 (active)"}, {"measurement": "normalized growth", "setting": "locus YDR334W, strain swr1, hits give low values", "value": 0.959}, {"measurement": "normalized growth", "setting": "locus YDR335W, strain msn5, hits give low values", "value": 0.956}, {"measurement": "normalized growth", "setting": "locus YDR388W, hits give low values", "value": "0.71 (active)"}, {"measurement": "normalized growth", "setting": "locus YDR392W, strain spt3, hits give low values", "value": "0.335 (active)"}, {"measurement": "normalized growth", "setting": "locus YDR502C, strain sam2, hits give low values", "value": "0.546 (active)"}, {"measurement": "normalized growth", "setting": "locus YEL003W, strain gim4, hits give low values", "value": "0.867 (active)"}, {"measurement": "normalized growth", "setting": "locus YEL037C, strain rad23, hits give low values", "value": 0.943}, {"measurement": "normalized growth", "setting": "locus YEL061C, strain CIN8 (second series), hits give low values", "value": 0.935}, {"measurement": "normalized growth", "setting": "locus YEL061C, strain CIN8, hits give low values", "value": "0.449 (active)"}, {"measurement": "normalized growth", "setting": "locus YER015W, strain faa2, hits give low values", "value": "0.892 (active)"}, {"measurement": "normalized growth", "setting": "locus YER016W, strain bim1, hits give low values", "value": 0.928}, {"measurement": "normalized growth", "setting": "locus YER110C, hits give low values", "value": "0.544 (active)"}, {"measurement": "normalized growth", "setting": "locus YER111C, strain swi4, hits give low values", "value": 0.941}, {"measurement": "normalized growth", "setting": "locus YER155C, strain BEM2 (second series), hits give low values", "value": "0.249 (active)"}, {"measurement": "normalized growth", "setting": "locus YER155C, strain BEM2, hits give low values", "value": "0.304 (active)"}, {"measurement": "normalized growth", "setting": "locus YER167W, strain BCK2, hits give low values", "value": "0.367 (active)"}, {"measurement": "normalized growth", "setting": "locus YFR010W, strain ubp6, hits give low values", "value": 0.985}, {"measurement": "normalized growth", "setting": "locus YGL078C, strain dbp3, hits give low values", "value": "0.864 (active)"}, {"measurement": "normalized growth", "setting": "locus YGL086W, strain mad1, hits give low values", "value": "0.439 (active)"}, {"measurement": "normalized growth", "setting": "locus YGL167C, strain pmr1, hits give low values", "value": 0.92}, {"measurement": "normalized growth", "setting": "locus YGL173C, strain kem1, hits give low values", "value": 0.939}, {"measurement": "normalized growth", "setting": "locus YGL227W, strain vid30, hits give low values", "value": 0.947}, {"measurement": "normalized growth", "setting": "locus YGL240W, strain doc1, hits give low values", "value": "0.789 (active)"}, {"measurement": "normalized growth", "setting": "locus YGL248W, strain PDE1, hits give low values", "value": "0.612 (active)"}, {"measurement": "normalized growth", "setting": "locus YGL253W, strain hxk2, hits give low values", "value": "0.824 (active)"}, {"measurement": "normalized growth", "setting": "locus YGR135W, strain pre9, hits give low values", "value": "0.533 (active)"}, {"measurement": "normalized growth", "setting": "locus YGR229C, strain SMI1, hits give low values", "value": "0.144 (active)"}, {"measurement": "normalized growth", "setting": "locus YGR252W, strain gcn5, hits give low values", "value": "0.446 (active)"}, {"measurement": "normalized growth", "setting": "locus YHR013C, strain ard1, hits give low values", "value": 0.916}, {"measurement": "normalized growth", "setting": "locus YHR027C, strain rpn1, hits give low values", "value": 0.945}, {"measurement": "normalized growth", "setting": "locus YHR030C, strain SLT2, hits give low values", "value": "0.0615 (active) and 0.831 (active)"}, {"measurement": "normalized growth", "setting": "locus YHR079C, strain IRE1 (second series), hits give low values", "value": "0.646 (active)"}, {"measurement": "normalized growth", "setting": "locus YHR079C, strain IRE1, hits give low values", "value": 0.924}, {"measurement": "normalized growth", "setting": "locus YHR094C, strain hxt1, hits give low values", "value": "0.765 (active)"}, {"measurement": "normalized growth", "setting": "locus YHR129C, strain ARP1, hits give low values", "value": "0.474 (active)"}, {"measurement": "normalized growth", "setting": "locus YHR142W, strain chs7, hits give low values", "value": "0.692 (active)"}, {"measurement": "normalized growth", "setting": "locus YHR200W, strain rpn10, hits give low values", "value": "0.804 (active)"}, {"measurement": "normalized growth", "setting": "locus YIL066C, strain RNR3, hits give low values", "value": "0.188 (active)"}, {"measurement": "normalized growth", "setting": "locus YIL073C, strain SPO22, hits give low values", "value": "0.535 (active)"}, {"measurement": "normalized growth", "setting": "locus YIL125W, strain kgd1, hits give low values", "value": "0.796 (active)"}, {"measurement": "normalized growth", "setting": "locus YIR030C, strain dcg1, hits give low values", "value": "0.615 (active)"}, {"measurement": "normalized growth", "setting": "locus YJL092W, strain hpr5, hits give low values", "value": 0.919}, {"measurement": "normalized growth", "setting": "locus YJL095W, strain BCK1 (second series), hits give low values", "value": "0.704 (active)"}, {"measurement": "normalized growth", "setting": "locus YJL095W, strain BCK1, hits give low values", "value": "0.0726 (active) and 0.863 (active)"}, {"measurement": "normalized growth", "setting": "locus YJL115W, strain asf1, hits give low values", "value": 0.96}, {"measurement": "normalized growth", "setting": "locus YJL129C, strain trk1, hits give low values", "value": "0.755 (active)"}, {"measurement": "normalized growth", "setting": "locus YJL134W, strain LCB3, hits give low values", "value": "0.868 (active)"}, {"measurement": "normalized growth", "setting": "locus YJL154C, strain vps35, hits give low values", "value": 0.959}, {"measurement": "normalized growth", "setting": "locus YJL164C, strain tpk1, hits give low values", "value": "0.863 (active)"}, {"measurement": "normalized growth", "setting": "locus YJL166W, strain qcr8, hits give low values", "value": "0.822 (active)"}, {"measurement": "normalized growth", "setting": "locus YJL168C, strain set2, hits give low values", "value": "0.826 (active)"}, {"measurement": "normalized growth", "setting": "locus YJL187C, strain SWE1 (second series), hits give low values", "value": "0.612 (active)"}, {"measurement": "normalized growth", "setting": "locus YJL187C, strain SWE1, hits give low values", "value": "0.917 (active)"}]}]}
